The source of these data is PubChem BioAssay (EPA / NIEHS).

The AC50 is the midpoint of the concentration-response curve, whichever way the signal moves.

Assay [1] in a line: CCTE_Simmons_MITO_inhib_resp_rate: CCTE's HepG2 Seahorse XF Respirometric Screening Assay at Inhibited Respiratory State [full ETC block], Simmons Lab (AID 2284006). The note with it: actives raise or lower the signal. Put shortly:
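Compound injected onto HepG2 cells (125 nM–100 uM final, 7 points); FCCP then rotenone/antimycin A added. Oxygen consumption read every 6 min (3 min mix, 3 min measure) for 72 min. Inhibited-state OCR fitted against DMSO.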

The nature of assay [2]: CCTE_Shafer_MEA_acute_spike_number: CCTE's Neural Acute Assay for Total Number of Spikes, Shafer Lab (AID 2284008).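 On AC50: curve fitted for decrease in spike count so AC50 reflects inhibitors.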 A digest of the protocol:
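Cortical neurons from rat, matured to DIV 13 or 15 on microelectrode arrays, are recorded at 37 C before and during 40-min exposure to 0.03-40 uM compound. Wells need >/= 10 active electrodes.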

The nature of assay [3]: CCTE_Shafer_MEA_acute_firing_rate_mean: CCTE's Neural Acute Assay for Mean Firing Rate, Shafer Lab (AID 2284009).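 Further: analyzed for loss of signal so actives lower firing rate relative to DMSO.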 Put shortly:
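Rat primary cortical neurons on 48-well MEA plates, dosed at 0.03-40 uM on DIV 13 or 15; 40 min spontaneous activity recorded at 37 C before and after compound. Spike rate per electrode averaged per well, expressed as percent change from baseline.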

A short description of assay [4]: CCTE_Harrill_HTTr_Viability_MCF7: CCTE's 6-hour Cell Viability Assessment for the High-Throughput Transcriptomics (HTTr) Platform, in MCF-7 cells cultured in DMEM + 10% fetal bovine serum, Harrill Lab (AID 2284010). A digest of the protocol:
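Cells were dosed with chemicals in an eight-point dilution series, imaged 6 hours later for propidium iodide uptake, and the endpoint was analyzed by bidirectional fitting against DMSO as negative control.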

A short description of assay [5]: CCTE_Harrill_HTTr_Apoptosis_MCF7: CCTE's 6-hour Apoptosis Assessment for the High-Throughput Transcriptomics (HTTr) Platform, in MCF-7 cells cultured in DMEM + 10% fetal bovine serum, Harrill Lab (AID 2284011). A digest of the protocol:
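Cells are dosed with test chemicals at eight concentrations and imaged 6 hours later for caspase-3/7 activity using a green fluorogenic detection reagent. Activity is fitted in both directions against DMSO controls.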

A short description of assay [6]: CCTE_Harrill_HTTr_CellCount_MCF7: CCTE's Cell Proliferation Assessment for the High-Throughput Transcriptomics (HTTr) Platform, Harrill Lab (AID 2284012; active means hit-call score of the fitted dose curve at least 0.9, where 1 is the maximum;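 further: cells exposed to compound for six hours; intended direction is loss of nuclei count meaning fewer cells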). Put shortly: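 Chemicals in eight-point dilution series are added to MCF-7 cells for six hours, nuclei are stained with Hoechst and imaged, and per-well nuclei counts are fitted in both directions relative to DMSO controls.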

A short description of assay [7]: CCTE_Shafer_MEA_acute_burst_number: CCTE's Neural Acute Assay for Single-Electrode Bursts, Shafer Lab (AID 2284013). A digest of the protocol:
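Primary rat cortical neurons on 16-electrode MEA wells, treated on DIV 13 or 15 with compound at 0.03-40 uM. Single-electrode burst count from 40-min recordings at 37 C before and after exposure; percent change from baseline per well, DMSO negative control.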

The nature of assay [8]: CCTE_Shafer_MEA_acute_burst_duration_mean: CCTE's Neural Acute Assay for Mean Burst Duration, Shafer Lab (AID 2284014).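 Further: hits are decreases in mean burst duration relative to DMSO controls.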 Put shortly: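 Rat primary cortical neurons on 48-well MEA, treated at DIV 13 or 15 with 0.03-40 uM in at least 3 wells. Value is percent change in mean burst duration, comparing 40 min recordings at 37 C before and during exposure.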
Assay [9] can be described thus: CCTE_Shafer_MEA_acute_per_burst_spike_number_mean: CCTE's Neural Acute Assay for Average Number of Spikes Per Burst, Shafer Lab (AID 2284015).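 Further: hits are decreases in mean spikes per burst versus baseline.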 A digest of the protocol:
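Primary rat cortical neurons on 48-well MEA plates, treated on DIV 13 or 15 at 0.03-40 uM. Spontaneous activity recorded 40 min before and 40 min after compound at 37 C; percent change in mean spikes per single-electrode burst per well, fitted in the loss direction versus DMSO.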

Assay [10] is described as follows: CCTE_Simmons_MITO_viability: CellTiter-Glo Viability Assessment for CCTE's HepG2 Seahorse XF Respirometric Screening Assay [post-hoc], Simmons Lab (AID 2284007; active means hit-call score of the fitted dose curve at least 0.9, where 1 is the maximum;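 on AC50: cells exposed to chemical for 90 min before the ATP read; actives lower ATP signal relative to DMSO baseline meaning reduced viability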). A digest of the protocol:
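After the Seahorse oxygen-consumption sequence (basal, FCCP, rotenone/antimycin A; 72 min total), HepG2 viability was scored as ATP content by bioluminescence. Chemicals ran at seven concentrations up to 100 uM final for 90 min.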

Results filed as inconclusive are left out. Active and inactive are the calls of the source. How the source made its calls, unless noted: active means hit-call score of the fitted dose curve at least 0.9, where 1 is the maximum; inactive means score below 0.9.

Take `COc1ccc2sc(C(=O)Nc3nnn[nH]3)c(OC(C)C)c2c1`: the result in assay [1], in [2], in assay [3], in assay [4], in [5] and in assay [6] was inactive. Further, the result in assay [7], in [8] and in [9] was inactive.
Regarding `On1ccccc1=S`, the compound was called inactive in [2], in assay [3], in assay [4], in assay [5], in assay [6] and in assay [7]. Also, the compound was classed as inactive in assay [8] and in [9].
Regarding `O=C(O)c1cccc(N(Cc2cccnc2)c2ccc(OC(F)F)c(OC(F)F)c2)c1`, the outcome in assay [1], in assay [4], in assay [5] and in assay [6] was inactive. Further, in assay [10], the AC50 is 10.7 µM (active).
For `CCn1nc(Cc2ccccc2)cc1C1CCN(C[C@H]2C[C@H](N(C)[C@@H](C(=O)O)C(C)C)C[C@@H]2c2cccc(F)c2)CC1`, the call in assay [1], in assay [4], in [5] and in assay [6] was inactive.
Turning to `COc1ccc(/C=C/S(=O)(=O)NC(=O)c2ccc(C)cc2Cl)cc1`, the call in assay [1], in assay [4] and in [5] was inactive.
With `CC(C)c1cccc(C(C)C)c1N1C(=O)c2ccc(O)cc2C1=O`, the call in assay [1], in assay [10], in [4], in assay [5] and in assay [6] was inactive.
In the case of `CC(C)CC(C)(O)C#CC(C)(O)CC(C)C` (stereo unspecified), the outcome in assay [1], in assay [10], in assay [4] and in assay [5] was inactive.
For `CC(C)=CCCC(C)=CC=O`, the outcome in assay [1], in [2], in assay [3], in assay [4], in [5] and in assay [7] was inactive. Moreover, the compound was classed as inactive in assay [8] and in assay [9].
For `CCCN(C1CCN(C(=O)C2CCNCC2)CC1)[C@@H]1CCc2ccc(OC)cc2C1`, the compound was classed as inactive in assay [2], in assay [3], in assay [4], in assay [5], in assay [6] and in assay [7]. Also, the outcome in assay [8] and in assay [9] was inactive.
With `CCOC(=O)COc1ccc2c(c1)CC(NCC(O)c1cccc(Cl)c1)CC2` (stereo unspecified), the compound was classed as inactive in assay [1], in [4], in [5] and in assay [6].
For `Cc1ccc(N)cc1O`, in [1], the AC50 is 39.1 µM (active). In addition, in [10], the compound was classed as inactive.
For `CCOC(=O)c1ccc(C2CCC(NC[C@H](O)COc3ccc(O)c(NS(C)(=O)=O)c3)CC2)cc1` (stereo partly specified), the compound was called inactive in assay [1], in [2], in assay [3], in assay [4], in assay [5] and in assay [6]. In addition, the outcome in [7], in assay [8] and in assay [9] was inactive.
For `CCOc1cccc(-n2cc(C(=O)N3CCN(c4cc(C(=O)O)c5ccccc5c4)CC3)nc2-c2ccc(C)cc2)c1`, the compound was classed as inactive in assay [1], in [4], in assay [5] and in [6].
Turning to `CC[C@H]1CC[C@H](NCc2cc3c(cc2OC)[C@H]2C[C@H]2C(=O)N3C)[C@H](c2ccccc2)N1`, the AC50 was 3.07 µM (active) in assay [2], 3.07 µM (active) in [3] and 3.09 µM (active) in [7]. Also, the outcome in [4], in [5], in assay [6], in [8] and in assay [9] was inactive.
On to `O=c1[nH]c2ccc(S(=O)CCN3CCC(Cc4ccc(F)cc4)CC3)cc2o1` (stereo unspecified), for which the compound was called inactive in assay [1], in [4] and in [5].
With `Cn1c(=O)c2c(ncn2C)n(C)c1=O`, the compound was called inactive in assay [2], in [3], in [4], in assay [5], in [6] and in assay [7]. The AC50 was 30.8 µM (active) in [8] and 31.8 µM (active) in assay [9].
Regarding `Cc1[nH]cnc1C[C@H]1CCc2c(C)c3ccccc3n2C1=O`, the compound was classed as inactive in assay [1], in [10], in assay [4], in assay [5], in assay [6] and in assay [7]. In addition, the call in assay [8] and in assay [9] was inactive. In addition, the AC50 was 4.12 µM (active) in [2] and 4.13 µM (active) in [3].
Take `Nc1cccc(N)c1`: in assay [1], the AC50 is 28.7 µM (active). In addition, the outcome in assay [10], in [4] and in assay [5] was inactive.
In the case of `Cn1c(=O)cc(Oc2ccc(F)cc2F)c2cnc(NCC(C)(C)O)nc21`, the result in assay [1], in [10], in assay [4] and in assay [5] was inactive.
Consider `O=P(OC(CCl)CCl)(OC(CCl)CCl)OC(CCl)CCl`, for which the call in assay [2], in assay [3], in assay [4], in assay [5], in [6] and in assay [7] was inactive. For the same compound, the result in assay [8] and in assay [9] was inactive.
For `Cc1c(-c2cccnc2)c2ccccc2n1CCCCC(=O)O`, the outcome in assay [1], in assay [10], in assay [4], in [5] and in [6] was inactive.
Turning to `O=C(CCCCCCCCc1cccnc1)N1CCC(C=C(c2ccccc2)c2ccccc2)CC1`, the compound was classed as inactive in assay [1], in assay [4] and in assay [5].
